Reference: PubChem BioAssay
Activity calls are given as the source filed them.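 Rule for the calls, unless noted: active = mean inhibition above 46.5%, the solvent-only control mean plus 3 SD; inactive = the rest.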

These molecules were tested on transactivating tegument protein VP16 (Human herpesvirus 1) (assay: VP16 transactivation reporter inhibitors, counter-screen for SRC2 inhibitor project, cell-based, luminescence, single concentration (AID 652007; in the data active = inhibition above about 36%)). Settings: cell-based VP16 transactivation luciferase reporter, at 8.9 µM, stronger effect = higher value.

| Compound | inhibition |
| --- | --- |
| COC(=O)N1C(=O)[C@](c2ccccc2)(C2CCCC2)N1C(=O)OC | -1.09% (inactive) |
| CN(C)S(=O)(=O)c1cccc(NC(=S)N/N=C/c2cc(Br)ccc2O)c1 | -15.5% (inactive) |
| Cc1ccc(NC(=O)c2ccc(Nc3c([N+](=O)[O-])cc([N+](=O)[O-])cc3[N+](=O)[O-])cc2)cc1 | 50% (active) |
| COc1cccc(/C=N/NC(=O)c2cc3c(OC)ccc(OC)c3[nH]2)c1O | -23.7% (inactive) |
| COc1cccc2c1C(=O)c1c(O)c3c(c(O)c1C2=O)C[C@](O)(C(C)=O)C[C@H]3O[C@@H]1C[C@@H](N)[C@@H](O)[C@@H](C)O1 | 40.6% (active) |
| Cc1oc2c(c1C(=O)c1ccccc1)C(=O)C(=O)c1ccccc1-2 | -18.3% (inactive) |
| CCCn1nc([N+](=O)[O-])c(C(C#N)c2nc3ccccc3s2)c(Cl)c1=O (stereo unspecified) | 20.4% (inactive) |
| O=C1C(Cl)=C(Nc2ccc3cn[nH]c3c2)C(=O)c2ccccc21 | -24% (inactive) |
| CC(=O)C1C(=O)c2c(cccc2[N+](=O)[O-])C1=Nc1ccc(S(N)(=O)=O)cc1 (stereo unspecified) | -19.4% (inactive) |
| COc1ccc(/C=C2\CN(Cc3ccccc3)C/C(=C\c3ccc(OC)c(O)c3)C2=O)cc1O | 73.1% (active) |
| CN(c1ccccc1)S(=O)(=O)c1ccc(NC(=O)c2nc(S(C)(=O)=O)ncc2Cl)cc1 | 94.3% (active) |
| Cc1ccc(C(C)C)c(OCc2ccc(C(=O)N/N=C/c3ccc(O)c(O)c3)cc2)c1 | -11% (inactive) |
| CCCOc1ccc(/C=N/NC(=S)Nc2ccccc2[N+](=O)[O-])c(O)c1 | 74.5% (active) |

The molecules below were run against Nuclear receptor coactivator 2 (Homo sapiens) (UniProt Q15596) (assay: SRC2 coactivator transcriptional activity inhibitors, confirmation, cell-based, luminescence, HEK293, triplicate (AID 652008;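 note: 0% = DMSO-treated cells and 100% = Gossypol at 36 µM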)). Settings: HEK293 GAL4-SRC2 luciferase reporter, at 8.9 µM, stronger effect = higher value.
Nuclear receptor coactivator 2 (Homo sapiens), sequence (Q15596 whole entry, looked up, the tested form may be a part): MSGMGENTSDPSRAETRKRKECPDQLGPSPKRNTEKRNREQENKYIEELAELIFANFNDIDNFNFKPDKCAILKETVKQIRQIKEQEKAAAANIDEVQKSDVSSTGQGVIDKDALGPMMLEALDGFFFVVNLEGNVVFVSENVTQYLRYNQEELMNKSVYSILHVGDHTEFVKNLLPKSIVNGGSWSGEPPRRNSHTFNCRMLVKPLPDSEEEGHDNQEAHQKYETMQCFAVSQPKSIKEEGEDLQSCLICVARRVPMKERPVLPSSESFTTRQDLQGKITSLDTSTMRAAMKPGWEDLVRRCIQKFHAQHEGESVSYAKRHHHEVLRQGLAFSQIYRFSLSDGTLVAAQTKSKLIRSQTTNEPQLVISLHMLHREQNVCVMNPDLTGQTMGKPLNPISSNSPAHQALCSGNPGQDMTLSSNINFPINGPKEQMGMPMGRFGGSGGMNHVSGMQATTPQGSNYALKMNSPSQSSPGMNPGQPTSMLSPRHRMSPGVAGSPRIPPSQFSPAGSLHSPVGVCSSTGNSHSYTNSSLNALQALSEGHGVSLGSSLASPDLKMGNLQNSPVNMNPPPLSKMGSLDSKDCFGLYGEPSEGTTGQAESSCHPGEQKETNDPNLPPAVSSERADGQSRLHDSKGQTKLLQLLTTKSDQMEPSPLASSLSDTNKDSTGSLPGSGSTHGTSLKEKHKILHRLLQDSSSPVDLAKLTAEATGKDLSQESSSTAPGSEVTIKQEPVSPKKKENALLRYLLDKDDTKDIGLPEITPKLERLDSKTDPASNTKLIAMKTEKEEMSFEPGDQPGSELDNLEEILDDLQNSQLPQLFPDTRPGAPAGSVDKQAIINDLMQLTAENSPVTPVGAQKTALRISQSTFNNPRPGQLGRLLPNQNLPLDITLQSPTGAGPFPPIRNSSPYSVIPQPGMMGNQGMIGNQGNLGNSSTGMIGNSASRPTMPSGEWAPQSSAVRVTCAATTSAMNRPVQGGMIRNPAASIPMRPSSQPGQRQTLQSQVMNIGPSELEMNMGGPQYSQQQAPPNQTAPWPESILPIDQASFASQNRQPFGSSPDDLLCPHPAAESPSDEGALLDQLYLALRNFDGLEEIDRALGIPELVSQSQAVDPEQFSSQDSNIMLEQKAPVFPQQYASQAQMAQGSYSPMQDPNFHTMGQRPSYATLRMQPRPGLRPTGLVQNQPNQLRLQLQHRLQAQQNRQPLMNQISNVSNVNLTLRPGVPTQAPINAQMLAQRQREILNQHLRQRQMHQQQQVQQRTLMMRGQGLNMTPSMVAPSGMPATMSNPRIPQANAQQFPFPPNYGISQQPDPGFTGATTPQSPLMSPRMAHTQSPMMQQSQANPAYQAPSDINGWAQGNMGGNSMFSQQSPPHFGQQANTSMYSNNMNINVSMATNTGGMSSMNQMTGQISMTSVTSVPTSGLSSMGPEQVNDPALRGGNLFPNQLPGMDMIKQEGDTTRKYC

| Compound | inhibition |
| --- | --- |
| COC(=O)N1C(=O)[C@](c2ccccc2)(C2CCCC2)N1C(=O)OC | -4.92% (inactive) |
| CN(C)S(=O)(=O)c1cccc(NC(=S)N/N=C/c2cc(Br)ccc2O)c1 | 24.2% (inactive) |
| Cc1ccc(NC(=O)c2ccc(Nc3c([N+](=O)[O-])cc([N+](=O)[O-])cc3[N+](=O)[O-])cc2)cc1 | 27.1% (inactive) |
| COc1cccc(/C=N/NC(=O)c2cc3c(OC)ccc(OC)c3[nH]2)c1O | 28.4% (inactive) |
| COc1cccc2c1C(=O)c1c(O)c3c(c(O)c1C2=O)C[C@](O)(C(C)=O)C[C@H]3O[C@@H]1C[C@@H](N)[C@@H](O)[C@@H](C)O1 | 41.1% (inactive) |
| Cc1oc2c(c1C(=O)c1ccccc1)C(=O)C(=O)c1ccccc1-2 | 99.5% (active) |
| CCCn1nc([N+](=O)[O-])c(C(C#N)c2nc3ccccc3s2)c(Cl)c1=O (stereo unspecified) | 20.3% (inactive) |
| O=C1C(Cl)=C(Nc2ccc3cn[nH]c3c2)C(=O)c2ccccc21 | 52.9% (active) |
| CC(=O)C1C(=O)c2c(cccc2[N+](=O)[O-])C1=Nc1ccc(S(N)(=O)=O)cc1 (stereo unspecified) | 2.35% (inactive) |
| COc1ccc(/C=C2\CN(Cc3ccccc3)C/C(=C\c3ccc(OC)c(O)c3)C2=O)cc1O | 22.9% (inactive) |
| CN(c1ccccc1)S(=O)(=O)c1ccc(NC(=O)c2nc(S(C)(=O)=O)ncc2Cl)cc1 | 77.3% (active) |
| Cc1ccc(C(C)C)c(OCc2ccc(C(=O)N/N=C/c3ccc(O)c(O)c3)cc2)c1 | 62.6% (active) |
| CCCOc1ccc(/C=N/NC(=S)Nc2ccccc2[N+](=O)[O-])c(O)c1 | 84% (active) |
